# In PubChem BioAssay (NCATS):
# Inconclusive results are not listed. Activity calls are given as the source filed them. Calls follow the shape of the dose curve; as a rule, active = well fitted inhibition curve with a large enough effect; inconclusive = small, poorly fitted or top-dose-only effect; inactive = flat fitted curve, though single readings scatter.
# Test system: P94_40
# Assay: qHTS profiling for inhibitors of Plasmodium falciparum proliferation (AID 504749);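 also: 0% = DMSO vehicle and full inhibition = artemisinin control; nearly all actives have a fitted effect of over 60% in size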
# Settings: P. falciparum in erythrocytes, SYBR Green DNA, 72 h; series mostly up to 28.7 µM; activity, negative = inhibition: at the top concentration
# Procedure, shortened: (§1)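 Quantitative HTS: compounds pinned into medium, infected erythrocytes added (0.3% parasitemia, 2.5% hematocrit), 72 h culture at 37 C under 5% CO2. Saponin/Triton lysis with SYBR Green I, overnight RT, then fluorescence read.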
SMILES,"activity, negative = inhibition",Potency
CCC(=O)c1ccc(O)cc1,1.37% (inactive),–
Cc1cc(CC(=O)O)n(C)c1C(=O)c1ccc(Cl)cc1,–,inactive
CC12CCC(CC1)C(C)(C)O2,6.18% (inactive),–
COc1cc(C(=O)N2CCOCC2)cc(OC)c1OC,–,inactive
CCCOC(=O)c1ccccc1,4.32% (inactive),–
OCC(O)CN1CCN(c2ccccc2)CC1 (stereo unspecified),2.97% (inactive),–
O=C1NS(=O)(=O)c2ccccc21,-16% (inactive),–
CC(=O)Oc1ccc(C2(c3ccc(OC(C)=O)cc3)C(=O)Nc3ccccc32)cc1,–,inactive
CC(=O)Nc1ccc(/C=N/NC(N)=S)cc1,–,inactive
O=C(O)CC(O)C(=O)O (stereo unspecified),0.985% (inactive),–
O=C(CCCN1CCN(c2ccccn2)CC1)c1ccc(F)cc1,-13.4% (inactive),–
CC1=C(/C=C/C(C)=C/C=C/C(C)=C/C(=O)O)C(C)(C)CCC1,-2.56% (inactive),–
Nc1nc2c(ncn2CCC(CO)CO)c(=O)[nH]1,12.9% (inactive),–
O=C(O)c1ccccn1,1.22% (inactive),–
Nc1ncnc2c1ncn2[C@@H]1O[C@H](CO)[C@@H](O)[C@H]1O,7.73% (inactive),–
Cn1c(=O)c2c(ncn2CC2OCCO2)n(C)c1=O,-15.5% (inactive),–
NC(CSCC(=O)O)C(=O)O (stereo unspecified),-15.2% (inactive),–

SMILES,"activity, negative = inhibition",Potency
O=C(O)c1ccccc1O,4.6% (inactive),–
CCCCCCCCCCCCOS(=O)(=O)O,2.43% (inactive),–
CCCCC(CC)COC(=O)c1ccccc1O (stereo unspecified),11.6% (inactive),–
CC(O)CN(CCN(CC(C)O)CC(C)O)CC(C)O (stereo unspecified),7.32% (inactive),–
Cc1ncc(COP(=O)(O)O)c(C=O)c1O,5.57% (inactive),–
CC[C@@]1(c2ccccc2)NC(=O)N(C)C1=O,0.286% (inactive),–
[O-][n+]1cccc(CO)c1,-2.56% (inactive),–
Oc1cccc(O)c1,19.3% (inactive),–
CCn1cc(C(=O)O)c(=O)c2cnc(N3CCNCC3)nc21,9.91% [at 12.8 µM] (inactive),–
CCC(=O)Nc1ccc(O)cc1,6.06% (inactive),–
O=c1cc[nH]c(=O)[nH]1,1.48% (inactive),–
C=Cc1c(C)c2cc3[nH]c(cc4nc(cc5nc(cc1[nH]2)C(C)=C5CCC(=O)O)C(CCC(=O)O)=C4C)c(C)c3C=C,1.8% (inactive),–
CC(O)COc1ccccc1 (stereo unspecified),13.5% (inactive),–
NS(=O)(=O)c1cc2c(cc1Cl)NC(CSCc1ccccc1)=NS2(=O)=O,-3.31% [at 12.8 µM] (inactive),–
CCCCCCCCCCCCCCCCCCOCC(O)CO (stereo unspecified),7.98% (inactive),–
CC1(C)[C@@H]2CC[C@@]1(C)C(=O)C2,4.64% (inactive),–

# Test system: PAD
# Assay: as above
# Settings: P. falciparum in erythrocytes, SYBR Green DNA, 72 h; series mostly up to 28.7 µM; activity, negative = inhibition: at the top concentration
# Procedure, shortened: as §1
SMILES,"activity, negative = inhibition",Potency
CCC(=O)c1ccc(O)cc1,6% (inactive),–
Cc1cc(CC(=O)O)n(C)c1C(=O)c1ccc(Cl)cc1,–,inactive
CC12CCC(CC1)C(C)(C)O2,9.11% (inactive),–
COc1cc(C(=O)N2CCOCC2)cc(OC)c1OC,–,inactive
CCCOC(=O)c1ccccc1,12.3% (inactive),–
OCC(O)CN1CCN(c2ccccc2)CC1 (stereo unspecified),12.4% (inactive),–
O=C1NS(=O)(=O)c2ccccc21,15.3% (inactive),–
CC(=O)Oc1ccc(C2(c3ccc(OC(C)=O)cc3)C(=O)Nc3ccccc32)cc1,–,inactive
CC(=O)Nc1ccc(/C=N/NC(N)=S)cc1,–,inactive
O=C(O)CC(O)C(=O)O (stereo unspecified),13.4% (inactive),–
O=C(CCCN1CCN(c2ccccn2)CC1)c1ccc(F)cc1,-7.63% (inactive),–
CC1=C(/C=C/C(C)=C/C=C/C(C)=C/C(=O)O)C(C)(C)CCC1,-3.07% (inactive),–
Nc1nc2c(ncn2CCC(CO)CO)c(=O)[nH]1,4.05% (inactive),–
O=C(O)c1ccccn1,2.09% (inactive),–
Nc1ncnc2c1ncn2[C@@H]1O[C@H](CO)[C@@H](O)[C@H]1O,3.54% (inactive),–
Cn1c(=O)c2c(ncn2CC2OCCO2)n(C)c1=O,9.44% (inactive),–
NC(CSCC(=O)O)C(=O)O (stereo unspecified),13.3% (inactive),–

SMILES,"activity, negative = inhibition",Potency
O=C(O)c1ccccc1O,14.9% (inactive),–
CCCCCCCCCCCCOS(=O)(=O)O,2.51% (inactive),–
CCCCC(CC)COC(=O)c1ccccc1O (stereo unspecified),16.1% (inactive),–
CC(O)CN(CCN(CC(C)O)CC(C)O)CC(C)O (stereo unspecified),11% (inactive),–
Cc1ncc(COP(=O)(O)O)c(C=O)c1O,12.6% (inactive),–
CC[C@@]1(c2ccccc2)NC(=O)N(C)C1=O,22.7% (inactive),–
[O-][n+]1cccc(CO)c1,10% (inactive),–
Oc1cccc(O)c1,8.31% (inactive),–
CCn1cc(C(=O)O)c(=O)c2cnc(N3CCNCC3)nc21,-2.84% [at 12.8 µM] (inactive),–
CCC(=O)Nc1ccc(O)cc1,12.6% (inactive),–
O=c1cc[nH]c(=O)[nH]1,11% (inactive),–
C=Cc1c(C)c2cc3[nH]c(cc4nc(cc5nc(cc1[nH]2)C(C)=C5CCC(=O)O)C(CCC(=O)O)=C4C)c(C)c3C=C,0.391% (inactive),–
CC(O)COc1ccccc1 (stereo unspecified),13.3% (inactive),–
NS(=O)(=O)c1cc2c(cc1Cl)NC(CSCc1ccccc1)=NS2(=O)=O,0.791% [at 12.8 µM] (inactive),–
CCCCCCCCCCCCCCCCCCOCC(O)CO (stereo unspecified),14.7% (inactive),–
CC1(C)[C@@H]2CC[C@@]1(C)C(=O)C2,18.9% (inactive),–
